# Reference: PubChem BioAssay (Tox21)
# A number with no mark means an inactive call. Activity calls are given as the source filed them. The call rests on the fitted dose curve; in most records, active means well fitted curve in the direction sought with a large enough effect in the repeat runs; inconclusive means weak or mixed curves; inactive means flat fitted curve, though single readings scatter.
# Assay: qHTS assay to test for compound auto fluorescence at 535 nm (green) in HEK293 cells (AID 720680)
# Settings: green autofluorescence 485/535 nm; series mostly up to 91.3 µM
# Text: U.S. Tox21 Program National Center for Advancing Translational Sciences [NCATS] NIH Chemical Genomics Center [NCGC] U.S. Environmental Protection Agency [EPA] National Institutes of Environmental Health Sciences [NIEHS] National Toxicology Program [NTP] U.S. Food and Drug Administration [FDA] Tox21 Assay Overview: Compound auto fluorescence often interferes with screening of the compound library against various biological targets and signaling pathways. Some of these compounds may have fluorophoric properties. Such properties may interfere with the assay outputs resulting in false positives and/or negatives. To decrease such complications and ensure the compound activities are relevant in terms of biological response, the Tox21 10K compound library was screened for auto fluorescence. From the fluorophores used as reporter signals in our screening assays, the auto fluorescence equivalencies of compounds against three fluorophores have been evaluated: Triamterene, Fluorescein and Rose Bengal sodium for blue, green and red fluorescence, respectively. The fluorescence intensities were measured using Excitation/Emission wavelengths at 405/460nm, 485/535nm and 540/590nm for blue, green and red labels, respectively. This assay includes the green fluorescence data.
# Tox21 Assay Protocol Summary: 2,000 HEK293 cells in 5 uL of culture medium containing 10% dialyzed FBS per well were dispensed into black wall/clear bottom 1536-well plates using a Multidrop Combi Dispenser (Thermo Scientific). The assay plates were incubated for 4-5 hr at 37C to allow cell attachment to the well bottom, followed by the transfer of 23 nL compound or DMSO vehicle by a pintool work station (Kalypsys, San Diego, CA). After the assay plates were incubated overnight at 37C and 5% CO2, fluorescence intensities in the assay plates were measured by an Envision (PerkinElmer, Shelton, CT) plate reader using three labels for measuring blue, green and red fluorescence at […] 460, 535 and 590nm respectively.
# On the % scale 0 is the no-effect control and ±100 the full control effect.
Compound,outcome,"fluorescence, % of fluorescein"
c1cc[c]([Bi]([c]2ccccc2)[c]2ccccc2)cc1,inactive,
NC(=O)N(O)[C@@H]1COc2cc(OCc3ccccc3)ccc21,inactive,
OC(CCCN1CCCCC1)(c1ccccc1)c1ccccc1,inactive,
O=C(CS)OCCOC(=O)CS,inactive,
C=CC(C)(C)CC(=O)OC,inactive,
Cc1oc(C)c(C(=O)Nc2ccccc2)c1C,inactive,
Cc1nccn1-c1ccc(Sc2cccc(C3(C(N)=O)CCOCC3)c2)cc1,inactive,
O=C(CCCCCCC(=O)Nc1ccccc1)NO,inactive,
N#C/C(=C1\SCC(c2ccccc2Cl)S1)n1ccnc1 (stereo not given),inactive,
CN1CCN(c2c(F)cc3c(=O)c(C(=O)O)cn4c3c2OCN4C)CC1,inactive,
O=S(=O)(c1ccccc1)c1ccc(Cl)cc1,inactive,
CCOC(=N)CC(=O)OCC,inactive,
CC(C)CCCC(=O)O,inactive,
CCCCCCCC/C=C\CCCCCCCC(=O)OC,inactive,
O=C1OCCN1/N=C/c1ccc([N+](=O)[O-])o1,inactive,
CC1C2CC(CC2C2CCCC(O)C2)C1(C)C (stereo not given),inactive,
CCCCCCCCCCCC[N+](C)(C)CC(=O)[O-],inactive,
NC(=O)N(O)[C@@H]1C=C[C@H](Oc2cccc(Oc3ccc(F)cc3)c2)C1,inactive,
O=C(CCCN1CCC(O)(c2ccc(Br)cc2)CC1)c1ccc(F)cc1,,-0.0174% [at 18.6 µM]
Oc1ccc(Nc2ccccc2)cc1,inactive,

Compound,outcome,"fluorescence, % of fluorescein"
CN(C(=O)C(Cl)Cl)c1ccc(OC(=O)c2ccco2)cc1,inactive,
CC(N)CN (stereo not given),inactive,
CCCCC(CC)C(=O)OCCOCCOCCOCCOC(=O)C(CC)CCCC (stereo not given),inactive,
O=[N+]([O-])c1cccc(S(=O)(=O)NCCNS(=O)(=O)c2cccc([N+](=O)[O-])c2)c1,inactive,
CCCCN(CCCC)CCCOC(=O)c1ccc(N)cc1,,0.0466% [at 18.6 µM]
Cc1c(C(=O)NN2CCCCC2)nn(-c2ccc(Cl)cc2Cl)c1-c1ccc(Cl)cc1,inactive,
CNC(=S)NC,inactive,
C=CCOC(=O)/C=C\C(=O)OCC=C,inactive,
CCCCC1C(=O)N(c2ccccc2)N(c2ccc(O)cc2)C1=O (stereo not given),,-0.124% [at 18.6 µM]
CC(=O)Oc1ccc(C(=C2CCCCC2)c2ccc(OC(C)=O)cc2)cc1,inactive,
CCCCOC(=O)CCS,inactive,
OCC1CC=CCC1 (stereo not given),inactive,
Oc1cc(O)c(Cl)cc1Cl,inactive,
CCCCC(=O)O[C@]1(C(=O)CO)CC[C@H]2[C@@H]3CCC4=CC(=O)CC[C@]4(C)[C@H]3[C@@H](O)C[C@@]21C,inactive,
CCCCCCCCCOC(C)=O,inactive,
CCCCCCOC(=O)CCCCCCCC(=O)OCCCCCC,inactive,
CCCCC(CC)COC(=O)COc1ccc(Cl)cc1C (stereo not given),inactive,
Nc1ccc(C(=O)OCCCOC(=O)c2ccc(N)cc2)cc1,inactive,
O=C(Nc1ccccc1)Nc1ccccc1,inactive,
CCc1c2c(nc3ccc(OC(=O)N4CCC(N5CCCCC5)CC4)cc13)-c1cc3c(c(=O)n1C2)COC(=O)[C@]3(O)CC,inactive,
